Results taken from PubChem BioAssay AID2391 (Southern Research Specialized Biocontainment Screening …, 2010).
The whole screen tested about 310,000 compounds, of which about 410 (0.13%) were called active. Roughly 2% stayed inconclusive and do not appear here. The rule behind the calls is not given here. A selection follows. Results with a measured potency or affinity are listed apart.

Assay: RSV antiviral activity via CPE protection, HEp-2 cells, primary 10 µM value included (AID 2391)
Details: RSV-induced CPE inhibition, at 10 µM, stronger effect = higher value

CPE inhibition, inactive:
COc1ccc(C)cc1NC(=O)CSc1nnnn1C1CCCC1 2.31%, Cc1cc(=O)[nH]c(NCc2ccc(Cl)cc2)n1 0.3%, Cc1ccsc1C(=O)NNC(=O)C1C2C=CC(C2)C1C(=O)O (stereo unspecified) 0.87%, COc1ccc(OCc2nnc(SCC(=O)Nc3cccc(Cl)c3)o2)cc1 2.31%, CSc1nnc(-c2sc3cc(Cl)ccc3c2Cl)n1C 14%, CCn1c(SC)nnc1-c1nnc(SC)n1CC 3.28%, O=C(Cn1nc(-c2ccccc2)c2ccccc2c1=O)Nc1ccc(F)cc1 2.89%, COc1ccc(CNC(=O)c2coc(=O)c3ccccc23)cc1 5.17%, COc1ccc(CNC(=O)c2coc(=O)c3ccccc23)c(OC)c1 -0.36%, C#CCn1c(S(=O)(=O)Cc2ccccc2Cl)nc(-c2ccccc2)c1-c1ccccc1 -0.31%, C#CCn1c(S(=O)(=O)Cc2ccc(OC)cc2)nc(-c2ccccc2)c1-c1ccccc1 3.68%, Cc1cc([N+](=O)[O-])nn1CCCC(=O)O 5.17%, CN(NC(=O)c1cccc(Cl)c1)c1nc(-c2ccccc2)nnc1C(F)(F)F 3.22%, CCN(CC(=O)Nc1cc(Cl)ccc1C)C(=O)CCOc1ccc(C)cc1 0.1%, CCN(CC(=O)Nc1cc(Cl)ccc1C)C(=O)CSCc1c(C)noc1C 16.3%, COc1ccc(C(=O)NCC(=O)N/N=C/c2c(C)[nH]c3ccccc23)cc1 6.54%, COc1cc(C(=O)NCC(=O)N/N=C/c2c(C)[nH]c3ccccc23)cc(OC)c1OC 3.1%, CC(=O)c1ccc(N2CCN(C(=O)c3nn(Cc4ccccc4)c(=O)c4ccccc34)CC2)cc1 5.5%, COc1ccc(NC(=O)Cn2nnc(-c3ccccc3NC(=O)c3ccco3)n2)cc1 0.17%, COc1ccccc1NC(=O)c1sc2ncn(Cc3cccc4ccccc34)c(=O)c2c1C 2.87%, COc1ccccc1N(CC(=O)Nc1ccc(F)c(F)c1)S(C)(=O)=O 0.09%, Nc1ccn([C@@H]2O[C@H](CO)[C@@H](O)C2O)c(=O)n1 (stereo partly specified) -2.12%, O=c1[nH]c(=O)n(C2OC(CO)C(O)C2O)cc1Br (stereo unspecified) -0.14%, Nc1ccn([C@@H]2O[C@H](CO)[C@@H](O)[C@@H]2O)c(=O)n1 -0.64%, O=c1ccn([C@@H]2O[C@H](CO)[C@@H](O)[C@H]2O)c(=O)[nH]1 -0.56%, CCOc1ccccc1Nc1cc(C)nc2nnnn12 -1.74%
